Out of some 420,000 compounds screened, about 64,000 (15%) were called active. Not shown: some 27% with an inconclusive outcome. Calls follow the shape of the dose curve; as a rule, active = well fitted inhibition curve with a large enough effect; inconclusive = small, poorly fitted or top-dose-only effect; inactive = flat fitted curve, though single readings scatter. Only a sample is shown. Where a call stands in place of a potency, no number is given.
Potency is read from the fitted curve at half-maximal effect.

The assay is described as follows: qHTS for Inhibitors of human tyrosyl-DNA phosphodiesterase 1 (TDP1): qHTS in cells in absence of CPT. Also: nearly all actives have a fitted effect of over 55% in size. To be noted: DT40 Tdp1-/- hTDP1 cells, no CPT, ATP luminescence, 48 h; activity change, negative = growth inhibition: at 46.2 µM (top of the series). The procedure, abridged:
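DT40 Tdp1-/-;hTDP1 cells, no CPT (DMSO vehicle only), 400 cells/well; compounds pin-transferred; ≥48 hr, 37 °C; CellTiter-Glo 30 min RT dark, luminescence read.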
(Quantitative high-throughput screening tests each substance at several concentrations.)
Regarding `O=S(=O)(NCCS(=O)(=O)N1CCN(c2ccccc2)CC1)c1ccc(Cl)cc1`, the Potency result was “inactive”. As to `O=C(NCCCc1ccccc1)c1cc(COc2c(F)cccc2F)on1`, the Potency result is “inactive”. As to `Cc1nc(COc2cc3oc(=O)cc(C)c3cc2Cl)cs1`, the Potency entry is “inactive”. With `CC1(C(=O)NS(=O)(=O)c2ccc(Cl)cc2)CCN1C(=O)CC1CCCC1` (centres undefined), the Potency entry was “inactive”. On to `Cc1cc(C)c2[nH]c(=O)c(C(c3nnnn3Cc3ccc4c(c3)OCO4)N3CCCC3)cc2c1` (centres undefined), for which the Potency is 2.31 µM (active). As for `CCOC(=O)C1=C(C)Nc2nc3ccccc3n2C1c1cccs1` (centres undefined), the entry is “inactive”; as for `O=C(Nc1ccc(S(=O)(=O)Nc2nccs2)cc1)c1cccc(S(=O)(=O)N2CCOCC2)c1`, “inactive”; as for `CN1CC(=O)N=C1N`, “inactive”.

`Cc1ccc(NC(=O)CSc2nnc(COc3ccccc3C)o2)cc1`: the Potency entry was “inactive”.

Regarding `O=C(NC(=O)N1CCOCC1)c1ccccc1`, the Potency entry is “inactive”. Turning to `CCOC(=O)C1CCCN(S(=O)(=O)c2ccc(-n3cnnn3)c(C)c2)C1` (centres undefined), the Potency entry is “inactive”.

For `CC(C)n1c(NCc2c[nH]c3ccccc23)nc2ccccc21`, the Potency was 13 µM (active). Consider `CNC(=O)CN1C(=O)c2ccccc2S1(=O)=O`, for which the Potency result is “inactive”. As for `CN(C)S(=O)(=O)c1cc(C(=O)Nc2ccn(C)n2)c(Cl)cc1Cl`, the Potency entry is “inactive”. As to `COc1ccc(Cl)cc1NC(=O)NCC1CCN(Cc2ccccc2F)CC1`, the Potency entry is “inactive”.

Regarding `COc1cccc(OC)c1C(=O)Nc1ccc2c(c1)n(C)c(=O)n2C`, the Potency entry was “inactive”.

As for `CCN1C(=O)C(CC(=O)Nc2cc(C)ccc2C)SC1=Nc1ccc(S(N)(=O)=O)cc1` (centres undefined), the Potency entry was “inactive”. On to `Cc1noc(/C=C/N(C)C)c1S(=O)(=O)N1CCCC(C(=O)NCc2ccco2)C1` (centres undefined), for which the Potency entry was “inactive”.

On to `CCN(CCN(C)C)C(=O)c1ccc2nc(C)c(N(C)C(=O)CCc3ccccc3)n2c1`, for which the Potency result was “inactive”. With `NS(=O)(=O)c1cc2c(cc1Cl)NC(C(Cl)Cl)NS2(=O)=O` (centres undefined), the Potency entry was “inactive”. With `CCOC(=O)c1[nH]c(C)c(CCC(=O)NCc2ccccc2C)c1C`, the Potency entry is “inactive”. As for `CCC(C)C(NC(=O)C1CCC(=O)N1C(=O)OCc1ccccc1)C(=O)NC(C(=O)N1CCCC1C(N)=O)C(C)CC` (centres undefined), the entry is “inactive”; as for `O=C(Nc1ccc(F)cc1)c1cccnc1N1CCOCC1`, “inactive”. Take `CCCCc1nc2ccccc2c(NC(=O)CN2CCN(C)CC2)c1CCC`: the Potency entry was “inactive”. `O=C(NCCN1CCOCC1)C1CCN(S(=O)(=O)c2ccccc2)CC1`: the Potency entry was “inactive”. In the case of `CC(=O)NCCc1nc2cc(NC(=O)c3ccccc3)ccc2n1C`, the Potency entry is “inactive”. As for `Cc1cccc(C=CC(=O)c2ccc(Cl)cc2)c1`, the Potency was 13 µM (active). For the compound `Cn1c(Nc2ccccc2)cc(=O)n(C)c1=O`, the Potency result was “inactive”. Turning to `COC(=O)c1ccc(NC(=O)c2cccc3c2C(=O)N(C2CCCCC2)C3)cc1`, the Potency result is “inactive”. With `Cc1ccc(C(=O)O)c(NC=O)c1OCc1ccccc1`, the Potency entry was “inactive”. As for `Cc1ccc(N2C(=O)C(CC(=O)Nc3cccc(F)c3)N(CCc3ccncc3)C2=O)cc1` (centres undefined), the entry is “inactive”; as for `CCCCCCCC1(C)NC(=O)N(CC(=O)Nc2cc(C)on2)C1=O` (centres undefined), “inactive”; as for `CCN(CC)C(=O)COc1coc(CN2CCN(Cc3ccccc3)CC2)cc1=O`, “inactive”.

Take `CCC(C)N(C)C1CCN(C(=S)Nc2ccc(OC)cc2)CC1` (centres undefined): the Potency result is “inactive”. `O=C(O)C1C2C=CC(O2)C1C(=O)Nc1ccccn1` (centres undefined): the Potency result was “inactive”.

`Cn1ccsc1=NC(=O)c1cc(S(=O)(=O)N2CCOCC2)ccc1Cl`: the Potency entry is “inactive”. The value for `O=C(O)C1CC(=O)N(Cc2cccnc2)C1` (centres undefined) was “inactive”; that for `Cc1cc(S(=O)(=O)NC2CCCC2)ccc1-n1cnnn1` was “inactive”. In the case of `Nc1cc(=O)nc(SCc2ccccc2)n1Cc1ccco1`, the Potency result was “inactive”. Turning to `O=C(NCC1CC1)c1onc(CSc2ccccc2)c1C(=O)NCC1CC1`, the Potency was 20.6 µM (active).

For the compound `CCOC(=O)c1c(C)[nH]c(C(=O)OCC(=O)N2CCCC2=O)c1C`, the Potency result is “inactive”. The value for `COc1cccc(NC(=O)C(Sc2nnnn2C)c2ccccc2)c1` (centres undefined) was “inactive”; that for `O=C(CCNC(=O)c1ccc([N+](=O)[O-])cc1)Nc1ccccc1N1CCOCC1` was “inactive”; that for `Cc1ccccc1SCC(=O)OCC(=O)N1CC(=O)Nc2ccccc21` was “inactive”. Turning to `O=C(COc1ccc(Cl)cc1)Nc1ccc2c(c1)OCO2`, the Potency result was “inactive”. Take `O=C(NCc1ccncc1)NC12CC3CC(CC(C3)C1)C2`: the Potency entry was “inactive”. `COc1cccc(CNCCSc2nnnn2C)c1OCc1ccccc1Cl`: the Potency was 20.6 µM (active). `CN(C)c1nc(Nc2ccc(Cl)c(Cl)c2)nc(N(C)C)n1`: the Potency was 10.3 µM (active). On to `Cn1cc(CN2CCC(C(O)CCc3ccccc3)CC2)c(-c2ccccc2F)n1` (centres undefined), for which the Potency entry is “inactive”. Regarding `COc1ccc(CNC(=O)C2CCN(C(=O)c3ccco3)CC2)cc1`, the Potency result was “inactive”. As for `C1CC1Cc1noc(CN2CCN(CC3CC3)CC2)n1`, the entry is “inactive”; as for `CCN(CC)CCN(C(=O)c1cc(Cl)sc1Cl)c1nc2cc3c(cc2s1)OCO3`, “inactive”. As for `COc1ccc(CNC(=O)C[C@H]2C[C@H](C(=O)N3CCOCC3)[C@@]3(CCC4CCCC4)c4[nH]c5ccc(Cl)cc5c4CCN3C2=O)cc1OC`, the figure is 18.4 µM (active). Turning to `C=CCn1c(=NC(=O)c2ccc(S(=O)(=O)N3CCCC3)cc2)sc2cc(NC(C)=O)ccc21`, the Potency entry was “inactive”. Regarding `CCN1C(=O)/C(=C\N2CCOCC2)SC1=S`, the Potency result was “inactive”. `COc1cc(CN2CCCC(C(=O)c3ccc(SC)cc3)C2)cc(Cl)c1O` (centres undefined): the Potency is 14.6 µM (active). As for `O=C(NNS(=O)(=O)c1ccccc1C(F)(F)F)c1cc2ncc(C(F)(F)F)cc2s1`, the Potency result is “inactive”.

In the case of `CNC(=O)C1CN(C(=O)c2cccc(S(=O)(=O)N3CCc4ccccc43)c2)c2ccccc2O1` (centres undefined), the Potency is 5.8 µM (active). For the compound `COc1cccc(Cn2c(=O)c(-c3cc(F)cc(F)c3)nc3cnc(OC)nc32)c1`, the Potency is 0.116 µM (active).

On to `O=C(NCCN1CCOCC1)c1cnn(-c2nccc(-c3cccs3)n2)c1C1CC1`, for which the Potency result was “inactive”. As for `N#Cc1c(NCCO)ccc([N+](=O)[O-])c1NCCO`, the entry is “inactive”; as for `COc1cc(NC(=O)CCn2nc(C)cc2C)cc(OC)c1OC`, “inactive”; as for `O=C(O)C1C2C=CC(C2)C1C(=O)N1CCN(CCO)CC1` (centres undefined), “inactive”. For the compound `COc1ccc(-c2noc(CSc3nc4ccc(C)cc4[nH]3)n2)cc1`, the Potency was 11.6 µM (active). As to `CC(C)Nc1nc(N(c2ccccc2)c2ccccc2)nc(-n2ccnc2)n1`, the Potency result is “inactive”. On to `CC(C)(c1ccccc1)c1ccc(OCCN)cc1`, for which the Potency is 11.6 µM (active). For the compound `COC(=O)C1=C(C(=O)OC)C(c2cc([N+](=O)[O-])ccc2O)c2sc(=O)[nH]c2S1` (centres undefined), the Potency entry is “inactive”. Consider `Cc1ccc(C(=O)N/N=C\c2cc(Br)c(Br)o2)cn1`, for which the Potency is 16.4 µM (active).

For the compound `CC(=O)Oc1c2c(c3c(c1CC=C(C)C)O[C@@]14C(=CC5CC1C(C)(C)OC4(C/C=C(\C)C(=O)O)C5=O)C3=O)OC(C)(CCC=C(C)C)C=C2` (some centres undefined), the Potency is 1.3 µM (active). Consider `COc1cccc(C2/C(=C(/O)c3ccc(F)cc3)C(=O)C(=O)N2CCN(C)C)c1` (centres undefined), for which the Potency entry was “inactive”.

Consider `Cn1nnnc1SCC(=O)Nc1cccc(S(=O)(=O)N2CCCCC2)c1`, for which the Potency result is “inactive”. In the case of `CC1=NN(C(=O)CCCc2ccccc2)C(O)(C(F)(F)F)C1` (centres undefined), the Potency result is “inactive”. As to `Cc1ccccc1-n1cc(CNC(=O)C2CCC(=O)N(C3CC3)C2)cn1` (centres undefined), the Potency entry is “inactive”. Consider `O=C(CNC(=O)c1ccccc1)NCC(=O)OCc1ccc(Cl)cc1`, for which the Potency entry was “inactive”.

As for `CC(=O)NC(c1cccc(F)c1)c1nc(-c2cccc(F)c2)cs1` (centres undefined), the Potency entry is “inactive”. Take `Cc1ccc2cccc(NC(=O)C(C)Oc3ccc(C)c(C)c3)c2n1` (centres undefined): the Potency result was “inactive”. Consider `COCCN(C(=O)c1ccccc1F)c1c(N)n(Cc2ccccc2)c(=O)[nH]c1=O`, for which the Potency result is “inactive”. In the case of `Oc1ccc2ccccc2c1N=Nc1nccs1`, the Potency was 0.651 µM (active).

For `CN(C)c1ccc(C(CNS(=O)(=O)c2cc(F)ccc2F)N2CCOCC2)cc1` (centres undefined), the Potency result is “inactive”. As for `COc1ccc(NC(=O)N2CC3(CCN(C(=O)c4cccn4C)CC3)C2)cc1`, the entry is “inactive”; as for `O=C(NCC12CC3CC(C1)CC(CNC(=O)N1CCCC1)(C3)C2)N1CCCC1`, “inactive”; as for `O=C(Oc1ccc([N+](=O)[O-])cc1)c1ccc2ccccc2n1`, “inactive”. The value for `CC(=O)N1c2ccc(S(=O)(=O)N3CCCC(C(=O)Nc4cccc(Cl)c4)C3)cc2CC1C` (centres undefined) was 20.6 µM (active); that for `Cc1noc(C)c1S(=O)(=O)N(CC(=O)Nc1ccc2c(c1)OCCO2)c1ccc(C(C)C)cc1` was 14.6 µM (active).

In the case of `CC1CN(S(=O)(=O)c2cccc(C(F)(F)F)c2)CN1C(=O)N1CCOCC1` (centres undefined), the Potency result is “inactive”. As for `CN(C(=O)C1CCOC1)c1nnc(-c2cccnc2)s1` (centres undefined), the Potency entry was “inactive”. For the compound `Cc1cc2ccccc2n1CCNC(=O)c1ccc(F)cc1`, the Potency is 18.4 µM (active). In the case of `CCCCNC(=O)CSc1nccn1Cc1ccccc1`, the Potency result is “inactive”. The value for `CCOC(=O)Cn1c(N)c(C(=O)OC)sc1=S` was “inactive”; that for `O=C(c1ccc(CSc2ccccc2)cc1)N1CCCCCC1` was “inactive”; that for `C/C(=N\NS(=O)(=O)c1ccc(Cl)cc1)c1ccc(NC(=O)c2ccco2)cc1` was “inactive”.

Regarding `COc1ccc(CCNC(=O)COc2ccc3c(c2)OCO3)cc1`, the Potency entry is “inactive”. As for `COc1ccc(CNC(=O)COc2ccccc2C(=O)c2cnn(-c3ccccc3)c2)cc1OC`, the figure is 14.6 µM (active); as for `COc1ccc(NC(=O)c2cnc(NS(=O)(=O)c3ccccc3)nc2)cc1`, “inactive”; as for `O=NN(CCCl)C(=O)NCCc1cccc[n+]1[O-]`, “inactive”. `COc1ccc(Cl)cc1NC(=O)CNc1ccccc1F`: the Potency result is “inactive”. For the compound `CCC(=O)N1c2ccccc2NC2=C(C(=O)CCC2)C1c1ccco1` (centres undefined), the Potency result was “inactive”. Turning to `O=C(NC(c1ccccc1)c1ccccc1)N1CCN(CCO)CC1`, the Potency entry is “inactive”. Regarding `CCOC(=O)c1cccc(NC(=O)C2CCCN(S(=O)(=O)c3cnc[nH]3)C2)c1` (centres undefined), the Potency entry is “inactive”. As for `O=C(OCc1cn(-c2ccc(Cl)c(Cl)c2)nn1)c1ccccc1Cl`, the Potency entry is “inactive”. Regarding `NS(=O)(=O)c1ccc(NC(=O)COC(=O)c2cc3ccccc3oc2=O)cc1`, the Potency entry was “inactive”.

Consider `CC(C)c1nc(SCC(=O)Nc2cccc(C(=O)O)c2)c2c3c(sc2n1)CCCC3`, for which the Potency result is “inactive”. In the case of `CCCc1nn(C)c2c(=O)[nH]c(-c3cc(S(N)(=O)=O)ccc3OCC)nc12`, the Potency result was “inactive”. Consider `Cc1ccc2c(c1)C1C[N+](C)(CC(=O)c3ccccc3)CCC1N2C(=O)c1ccccc1Cl` (centres undefined), for which the Potency entry was “inactive”.

(Values after PubChem BioAssay AID686978 (National Center for Advancing Translational Sciences (NCATS), 2013).)
